# Laboratory results taken from PubChem BioAssay (NCATS).
# Records with an inconclusive call do not appear. Activity calls are given as the source filed them. Calls follow the shape of the dose curve; as a rule, active = well fitted curve in the direction sought with a large enough effect; inconclusive = small, poorly fitted or top-dose-only effect, or another doubt; inactive = no such curve, though single readings can be large; an effect the other way counts as inactive or inconclusive.
# Key:
# [1] = qHTS of pediatric cancer cell lines to identify multiple opportunities for drug repurposing: Primary screen for OHS-50 cells (AID 1347103); also: nearly all actives have a fitted effect of over 40% in size; also: potency is read from the fitted curve at half-maximal effect
# Outline: (§1)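 Cells (500-1,000/well) rested 5 h, then received compounds for 48 h; metabolically active cells were measured by CellTiter-Glo luminescence. Final concentrations spanned up to 46 µM (MIPE, 11-point) or 0.59 nM-46 µM (NPC, 8-point) in primary screens, 11-point in follow-ups.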
# [2] = qHTS of pediatric cancer cell lines to identify multiple opportunities for drug repurposing: Primary screen for MG 63 (6-TG R) cells (AID 1347105); also: nearly all actives have a fitted effect of over 50% in size; also: potency is read from the fitted curve at half-maximal effect
# Outline: (§2)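 Phenotypic viability qHTS, 48 h compound exposure, CellTiter-Glo luminescence read-out; multi-concentration dosing so that potency and efficacy derive directly from the primary screen's curves.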
# [3] = qHTS of pediatric cancer cell lines to identify multiple opportunities for drug repurposing: Primary screen for control Hh wild type fibroblast cells (AID 1347106);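 also: series mostly up to about 46 µM; a drop in luminescence marks cytotoxicity and a rise apparent proliferation; nearly all actives have a fitted effect of over 55% in size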
# Outline: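 Viability after 48 h compound treatment at 37C, 500-1,000 cells/well, read as ATP luminescence with CellTiter-Glo. Primary screens used 11-point (MIPE, 0.78 nM-46 µM) or 8-point (NPC, 0.59 nM-46 µM) final concentrations; follow-up screens used 11-point dilutions.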
# [4] = qHTS of pediatric cancer cell lines to identify multiple opportunities for drug repurposing: Primary screen for RD cells (AID 1347104); also: nearly all actives have a fitted effect of over 55% in size; also: potency is read from the fitted curve at half-maximal effect
# Outline: as §2
# [5] = qHTS of pediatric cancer cell lines to identify multiple opportunities for drug repurposing: Primary screen for Rh30 cells (AID 1347107); also: nearly all actives have a fitted effect of over 75% in size; also: potency is read from the fitted curve at half-maximal effect
# Outline: as §1
# [6] = qHTS of pediatric cancer cell lines to identify multiple opportunities for drug repurposing: Primary screen for Rh41 cells (AID 1347108); also: nearly all actives have a fitted effect of over 70% in size; also: potency is read from the fitted curve at half-maximal effect
# Outline: as §2
# [7] = qHTS of pediatric cancer cell lines to identify multiple opportunities for drug repurposing: Confirmatory screen for NB1643 cells (AID 1347109); also: potency is read from the fitted curve at half-maximal effect; nearly all actives have a fitted effect of over 45% in size
# Outline: as §1
# [8] = qHTS of pediatric cancer cell lines to identify multiple opportunities for drug repurposing: Confirmatory screen for SK-N-MC cells (AID 1347111);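 also: potency is read from the fitted curve at half-maximal effect; cells exposed to compound for 48 h before the readout; nearly all actives have a fitted effect of over 70% in size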
# Outline: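 Seed 500-1,000 cells/well; rest 5 h at 37 degrees C. Pin-transfer compounds, 11-point titration. Incubate 48 h. Add CellTiter-Glo, 15 min RT, read luminescence.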
# [9] = qHTS of pediatric cancer cell lines to identify multiple opportunities for drug repurposing: Confirmatory screen for LAN-5 cells (AID 1347113); also: potency is read from the fitted curve at half-maximal effect; nearly all actives have a fitted effect of over 65% in size
# Outline: as §1
# [10] = qHTS of pediatric cancer cell lines to identify multiple opportunities for drug repurposing: Confirmatory screen for DAOY cells (AID 1347114); also: potency is read from the fitted curve at half-maximal effect; nearly all actives have a fitted effect of over 65% in size
# Outline: (§3)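 Viability measured as metabolically active cells via CellTiter-Glo luminescence following 48 hours of compound exposure, 11-point dilutions in confirmatory testing. 500-1,000 cells/well plated 5 hours before dosing; controls were DMSO and 2.3 µM bortezomib.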
# [11] = qHTS of pediatric cancer cell lines to identify multiple opportunities for drug repurposing: Confirmatory screen for NB-EBc1 cells (AID 1347115);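 also: potency is read from the fitted curve at half-maximal effect; cells exposed to compound for 48 h before the viability read; nearly all actives have a fitted effect of over 45% in size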
# Outline: as §1
# [12] = qHTS of pediatric cancer cell lines to identify multiple opportunities for drug repurposing: Confirmatory screen for SJ-GBM2 cells (AID 1347116); also: potency is read from the fitted curve at half-maximal effect; nearly all actives have a fitted effect of over 60% in size
# Outline: as §3
# [13] = qHTS of pediatric cancer cell lines to identify multiple opportunities for drug repurposing: Confirmatory screen for BT-37 cells (AID 1347117); also: potency is read from the fitted curve at half-maximal effect; nearly all actives have a fitted effect of over 55% in size
# Outline: as §1
# [14] = qHTS of pediatric cancer cell lines to identify multiple opportunities for drug repurposing: Confirmatory screen for TC32 cells (AID 1347118);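 also: potency is read from the fitted curve at half-maximal effect; cells exposed to compound for 48 h before the read; nearly all actives have a fitted effect of over 65% in size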
# Outline: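 Luminescent CellTiter-Glo read-out of metabolically active TC32 cells after 48 h compound exposure. Primary: MIPE 11-point, 0.78 nM–46 µM; NPC 8-point, 0.59 nM–46 µM. Confirmatory: 11-point dilutions.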
# [15] = qHTS of pediatric cancer cell lines to identify multiple opportunities for drug repurposing: Confirmatory screen for MG 63 (6-TG R) cells (AID 1347119); also: potency is read from the fitted curve at half-maximal effect; nearly all actives have a fitted effect of over 55% in size
# Outline: as §1
# [16] = qHTS of pediatric cancer cell lines to identify multiple opportunities for drug repurposing: Confirmatory screen for Rh41 cells (AID 1347123); also: potency is read from the fitted curve at half-maximal effect; nearly all actives have a fitted effect of over 60% in size
# Outline: as §1
# [17] = qHTS of pediatric cancer cell lines to identify multiple opportunities for drug repurposing: Confirmatory screen for RD cells (AID 1347124);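 also: cells exposed to compound for 48 h before viability readout; nearly all actives have a fitted effect of over 65% in size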; also: potency is read from the fitted curve at half-maximal effect
# Outline: as §1
# [18] = qHTS of pediatric cancer cell lines to identify multiple opportunities for drug repurposing: Confirmatory screen for BT-12 cells (AID 1347112)
# Outline: as §1
# [19] = qHTS of pediatric cancer cell lines to identify multiple opportunities for drug repurposing: Confirmatory screen for control Hh wild type fibroblast cells (AID 1347121); also: nearly all actives have a fitted effect of over 70% in size
# Outline: as §1
structure (smiles),measurement,setting,value
COc1ccc(-n2c(C)c([N+](=O)[O-])c3ccc(O)cc32)cc1,Potency,[1],inactive
same,Potency,[2],inactive
same,Potency,[3],inactive
COc1ccc(C2Sc3ccccc3N(CCN(C)C)C(=O)C2OC(C)=O)cc1 (configuration not stated),Potency,[1],inactive
same,Potency,[4],inactive
same,Potency,[2],inactive
same,Potency,[5],inactive
same,Potency,[6],inactive
CCCCC1C(=O)N(c2ccccc2)N(c2ccccc2)C1=O,Potency,[1],inactive
same,Potency,[4],inactive
same,Potency,[3],inactive
same,Potency,[5],inactive
same,Potency,[6],inactive
O=c1c(-c2ccc(O)cc2)coc2cc(OC3O[C@H](CO)[C@H](O)[C@H](O)[C@H]3O)cc(O)c12 (some centres not stated),Potency,[1],inactive
same,Potency,[4],6.62 µM (active)
same,Potency,[2],inactive
same,Potency,[6],8.33 µM (active)
O=C1Nc2ccc(Cl)cc2C(C#CC2CC2)(C(F)(F)F)O1 (configuration not stated),Potency,[1],21.7 µM (active)
same,Potency,[4],41.8 µM (active)
same,Potency,[3],inactive
same,Potency,[5],inactive
N#CC(=C(N)Sc1ccccc1N)C(C#N)=C(N)Sc1ccccc1N,Potency,[1],27.3 µM (active)
same,Potency,[4],5.26 µM (active)
same,Potency,[6],18.7 µM (active)
CN(C)C1CCN(C(=O)c2ccc(NC(=O)Nc3nc(N4CCOCC4)nc(N4CCOCC4)n3)cc2)CC1,Potency,[1],0.0217 µM (active)
same,Potency,[4],0.0662 µM (active)
same,Potency,[2],0.0935 µM (active)
same,Potency,[5],inactive
same,Potency,[6],0.0935 µM (active)
same,Potency,[7],0.928 µM (active)
same,Potency,[8],0.208 µM (active)
same,Potency,[9],0.261 µM (active)
same,Potency,[10],14.7 µM (active)
same,Potency,[11],16.5 µM (active)
same,Potency,[12],1.47 µM (active)
same,Potency,[13],0.147 µM (active)
same,Potency,[14],0.0657 µM (active)
same,Potency,[15],0.233 µM (active)
same,Potency,[16],0.0827 µM (active)
same,Potency,[17],0.293 µM (active)
CS(=O)c1ccc(-c2nc(-c3ccc(F)cc3)c(-c3ccncc3)[nH]2)cc1 (configuration not stated),Potency,[1],44.4 µM (active)
same,Potency,[2],inactive
O=C(NCc1ccncc1)C12C[C@H]3C[C@@H](C1)CC(c1ccc(Cl)cc1)(C3)C2,Potency,[1],19.3 µM (active)
same,Potency,[4],10.5 µM (active)
same,Potency,[3],inactive
same,Potency,[6],23.5 µM (active)
same,Potency,[8],9.27 µM (active)
same,Potency,[18],26.1 µM (active)
same,Potency,[10],13.1 µM (active)
same,Potency,[13],20.8 µM (active)
same,Potency,[14],9.27 µM (active)
same,Potency,[19],inactive
same,Potency,[16],14.7 µM (active)
COc1ncc(-c2ccc3nccc(-c4ccnnc4)c3c2)cc1NS(=O)(=O)c1ccc(F)cc1F,Potency,[1],0.001 µM (active)
same,Potency,[4],0.372 µM (active)
same,Potency,[3],inactive
same,Potency,[5],1.48 µM (active)
same,Potency,[6],0.0118 µM (active)
same,Potency,[7],0.465 µM (active)
same,Potency,[8],0.0329 µM (active)
same,Potency,[9],0.0737 µM (active)
same,Potency,[11],8.27 µM (active)
same,Potency,[13],0.465 µM (active)
same,Potency,[14],0.0369 µM (active)
same,Potency,[15],0.0037 µM (active)
same,Potency,[16],0.0369 µM (active)
same,Potency,[17],inactive
